FBW7 act: FBW7 E3 ligase activators, primary screen, biochemical, AlphaScreen, human | normalized activity (activation), % at 26.1 µM | actives 0.13% (n = 650,000) | AlphaScreen FBW7–phospho-cyclin E peptide binding, activator screen; in the data active = normalized activity above about 1.9%;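 also: purified mutant Fbw7 with reduced substrate affinity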
GPR151 ag: activators of human GPR151, primary screen, cell-based, PathHunter beta-arrestin, luminescence; G-protein coupled receptor 151 (Homo sapiens), Q8TDV0; PathHunter beta-arrestin GPR151 cells; activation, % at 11.2 µM; actives 1% (n = 650,000); in the data active = activation above about 4.9%
TEAD-YAP inh: TEAD-YAP interaction inhibition, primary screen, TEAD-YAP interaction inhibitor project, luminescence, HEK-TIYL cells; TEAD-Gal4/YAP UAS-luciferase luminescence; actives 1.4% (n = 640,000); inhibition, % at 9.12 µM; in the data active = inhibition above about 32%
MITF inh: MITF inhibitors, primary screen, biochemical, AlphaScreen, human | Microphthalmia-associated transcription factor (Homo sapiens), O75030 | inhibition, % at 2.6 µM | AID 1259374, 2018 | AlphaScreen MITF homodimerization, bead proximity signal | actives 0.91% (n = 650,000); in the data active = inhibition above about 50%
Target sequence (O75030 whole entry, looked up): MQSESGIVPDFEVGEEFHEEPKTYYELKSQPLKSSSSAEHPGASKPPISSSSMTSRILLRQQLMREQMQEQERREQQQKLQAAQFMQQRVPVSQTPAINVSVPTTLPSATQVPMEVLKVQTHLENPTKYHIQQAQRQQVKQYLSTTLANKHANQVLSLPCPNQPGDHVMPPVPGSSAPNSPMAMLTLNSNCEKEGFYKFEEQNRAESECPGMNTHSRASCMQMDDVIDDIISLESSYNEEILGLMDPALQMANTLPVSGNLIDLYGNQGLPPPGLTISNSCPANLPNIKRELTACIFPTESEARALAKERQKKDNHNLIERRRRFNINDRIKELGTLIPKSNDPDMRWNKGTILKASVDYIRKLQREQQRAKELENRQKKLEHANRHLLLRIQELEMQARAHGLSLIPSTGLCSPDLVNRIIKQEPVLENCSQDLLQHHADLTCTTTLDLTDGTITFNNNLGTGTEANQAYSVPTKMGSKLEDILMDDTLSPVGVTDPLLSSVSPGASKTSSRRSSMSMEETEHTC
GPR151 confirm: GPR151 activators, triplicate retest, confirmation, cell-based, PathHunter beta-arrestin, luminescence; AID 1508609, 2020; shares compounds with GPR151 ag; activation, % at 11.2 µM; 6,700 tested, under 10 active; GPR151 PathHunter beta-arrestin cells, 90 min; % of EA-reagent control over plate median;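 active = mean percent activation across replicates above the confirmation screen cutoff of 4.91%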
GPR119 ag: GPR119 activators in beta-arrestin cells, counter-screen for GPR151 activator project, cell-based, PathHunter beta-arrestin, luminescence, triplicate; shares compounds with GPR151 ag; 90 min; 0 = compound-well median, 100 = enzyme-acceptor control; activation, % at 11.2 µM; actives 0.3% (n = 6,700);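 active = mean percent activation in the counterscreen above 29.09%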;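 also: counterscreen on off-target GPR119 to flag nonselective hits from the GPR151 activator screen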
Numbers stand for hits. This is a sample that favours compounds with a hit; in the whole collection about 3.5% have one here.

Screening N#CC(C#N)=NNc1ccccc1C(=O)O returned FBW7 act inactive, GPR151 ag inactive, TEAD-YAP inh inactive and MITF inh inactive.
`CN(c1ccccc1)S(=O)(=O)c1nnc(NC(=O)c2ccccc2F)s1` gave FBW7 act inactive, GPR151 ag 10, TEAD-YAP inh inactive, MITF inh inactive, GPR151 confirm inactive and GPR119 ag inactive.
Cc1ccc(N2C(N)=C(C#N)C(c3ccc(Cl)cc3)C3=C2CCCC3=O)cc1 (stereo not drawn) was read as FBW7 act inactive, GPR151 ag inactive, TEAD-YAP inh inactive and MITF inh inactive.
COc1ccc(C(=O)N/N=C/c2ccco2)cc1 was read as FBW7 act inactive, GPR151 ag 6.9, TEAD-YAP inh inactive, MITF inh inactive, GPR151 confirm inactive and GPR119 ag inactive.
For Cc1c(C(=O)c2ccc(Br)cc2)c(=O)n(C)c(=O)n1C the results were FBW7 act inactive, GPR151 ag 5.8, TEAD-YAP inh inactive, MITF inh inactive, GPR151 confirm inactive and GPR119 ag inactive.
For N#CC1=C(N)Oc2n[nH]c(-c3ccc(Cl)cc3Cl)c2C1c1cc2c(cc1Br)OCO2 (stereo not drawn) the results were FBW7 act inactive, GPR151 ag inactive, TEAD-YAP inh inactive and MITF inh inactive.
For COC(=O)COc1ccc(S(=O)(=O)Nc2ccc(S(N)(=O)=O)cc2)cc1C the results were FBW7 act inactive, GPR151 ag 5.9, TEAD-YAP inh inactive, MITF inh inactive, GPR151 confirm inactive and GPR119 ag inactive.
`Cc1csc(NC(=O)CSCC(=O)Nc2ccccc2)n1` gave FBW7 act inactive, GPR151 ag 6.9, TEAD-YAP inh inactive, MITF inh inactive, GPR151 confirm inactive and GPR119 ag inactive.
Screening CCOC(=O)C1=C(C)NC(=S)NC1c1cccc(OC)c1 (stereo not drawn) returned FBW7 act inactive, GPR151 ag inactive, TEAD-YAP inh inactive and MITF inh inactive.
CC(=O)Nc1cnn(-c2ccc(C(=O)NC(c3ccncc3)c3ccccc3C)cc2)c1 (stereo not drawn) was read as FBW7 act inactive, GPR151 ag 5.4, TEAD-YAP inh inactive, MITF inh inactive, GPR151 confirm inactive and GPR119 ag inactive.
O=C(CSc1nnnn1C1CCCCC1)N1CCCCC1 was read as FBW7 act inactive, GPR151 ag 5.0, TEAD-YAP inh inactive, MITF inh inactive, GPR151 confirm inactive and GPR119 ag inactive.
`COc1ccc(N2CCN(C3CCCN(C(=O)c4csc(SC)n4)C3)CC2)cc1` (stereo not drawn) gave FBW7 act inactive, GPR151 ag 4.9, TEAD-YAP inh inactive, MITF inh inactive, GPR151 confirm inactive and GPR119 ag inactive.
`N=C1C(c2nc3ccccc3[nH]2)=C(O)CN1c1ccc(F)cc1` gave FBW7 act inactive, GPR151 ag inactive, TEAD-YAP inh inactive and MITF inh inactive.
COc1cc(/C=N\NC(=O)c2cncc(Br)c2)ccc1O was read as FBW7 act inactive, GPR151 ag inactive, TEAD-YAP inh inactive and MITF inh inactive.
For COc1ccc(S(=O)(=O)N2CCC(N3CCCCC3)CC2)cc1OC the results were FBW7 act inactive, GPR151 ag 6.3, TEAD-YAP inh inactive, MITF inh inactive, GPR151 confirm inactive and GPR119 ag inactive.
`COc1ccc(CN2CCC(CO)(Cc3ccccc3)CC2)cc1Cn1cccn1` gave FBW7 act inactive, GPR151 ag 9.4, TEAD-YAP inh inactive, MITF inh inactive, GPR151 confirm inactive and GPR119 ag inactive.
Screening C/C(=N\NC(=S)NCc1ccco1)c1cccc([N+](=O)[O-])c1 returned FBW7 act inactive, GPR151 ag 5.0, TEAD-YAP inh inactive, MITF inh inactive, GPR151 confirm inactive and GPR119 ag inactive.
`CCCN(CCC)CCCNC(=O)C1CCC(=O)N1C(C)C` (stereo not drawn) gave FBW7 act inactive, GPR151 ag inactive, TEAD-YAP inh inactive and MITF inh inactive.
`Cc1ncn(-c2ccc(Nc3ncc4cccc(C)c4n3)cc2)n1` gave FBW7 act inactive, GPR151 ag inactive, TEAD-YAP inh inactive and MITF inh inactive.
CCCN1CCN(C(=O)c2ccc(C)cc2)CCC1=O was read as FBW7 act inactive, GPR151 ag inactive, TEAD-YAP inh inactive and MITF inh inactive.
For COc1ccc(C(=O)O/N=C(\N)c2ccccn2)cc1OC the results were FBW7 act inactive, GPR151 ag inactive, TEAD-YAP inh inactive and MITF inh inactive.
Screening COc1ccc(OC)c(CN2CCOCC2)c1 returned FBW7 act inactive, GPR151 ag inactive, TEAD-YAP inh inactive and MITF inh inactive.
Screening CC(=O)c1cccc(NC(=O)c2ccoc2C)c1 returned FBW7 act inactive, GPR151 ag 5.9, TEAD-YAP inh inactive, MITF inh inactive, GPR151 confirm inactive and GPR119 ag inactive.
COc1cc(/C=N/Nc2nnc(C(C)(C)C)c(=O)n2N)ccc1O was read as FBW7 act inactive, GPR151 ag inactive, TEAD-YAP inh inactive and MITF inh inactive.
Screening O=C(CSC1=NCCS1)c1ccc(Br)cc1 returned FBW7 act inactive, GPR151 ag inactive, TEAD-YAP inh inactive and MITF inh inactive.
Screening Cc1cnc(Nc2ccncn2)nc1NC1CCN(Cc2ccccc2)CC1 returned FBW7 act inactive, GPR151 ag inactive, TEAD-YAP inh inactive and MITF inh inactive.
For CCCCC/C=C/C=C1/C=CC(=O)[C@@H]1CCCCCCC(=O)O the results were GPR151 ag inactive and MITF inh inactive.

Assay outcomes deposited in PubChem by The Scripps Research Institute Molecular Screening Center.
